# This is a sample that favours compounds with a hit; in the whole collection about 2.9% have one here.
# MRP resist rev: reversal of MRP1-mediated doxorubicin resistance, primary screen, H69AR cells, doxorubicin co-treatment. H69AR cells + 2 uM doxorubicin, CellTiter-Glo, 72 h. differential viability (reversal), % at 10 µM. hit rate 0.04% among 85,000. AID 602, 2007;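 active = viability drop by adding the cancer drug above about 55%, with treated viability meeting a 40% cutoff, limit read from the data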;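 note: viability without doxorubicin minus viability with 2 µM doxorubicin for each compound; larger differential means the compound sensitizes cells more to doxorubicin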
# ERa SRC1 inh: ERα–SRC-1 coactivator interaction inhibitors, primary screen, biochemical, TR-FRET, ERα LBD, estradiol-bound; Estrogen receptor (Homo sapiens), P03372; hit rate 1.7% among 86,000; TR-FRET ER-alpha LBD / SRC-1 peptide; inhibition, % at 25.6 µM; in the data active = inhibition above about 50%;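 note: 0% = receptor plus peptide control and 100% = peptide only without receptor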
# Target sequence (P03372 whole entry, looked up, the tested form may be a part): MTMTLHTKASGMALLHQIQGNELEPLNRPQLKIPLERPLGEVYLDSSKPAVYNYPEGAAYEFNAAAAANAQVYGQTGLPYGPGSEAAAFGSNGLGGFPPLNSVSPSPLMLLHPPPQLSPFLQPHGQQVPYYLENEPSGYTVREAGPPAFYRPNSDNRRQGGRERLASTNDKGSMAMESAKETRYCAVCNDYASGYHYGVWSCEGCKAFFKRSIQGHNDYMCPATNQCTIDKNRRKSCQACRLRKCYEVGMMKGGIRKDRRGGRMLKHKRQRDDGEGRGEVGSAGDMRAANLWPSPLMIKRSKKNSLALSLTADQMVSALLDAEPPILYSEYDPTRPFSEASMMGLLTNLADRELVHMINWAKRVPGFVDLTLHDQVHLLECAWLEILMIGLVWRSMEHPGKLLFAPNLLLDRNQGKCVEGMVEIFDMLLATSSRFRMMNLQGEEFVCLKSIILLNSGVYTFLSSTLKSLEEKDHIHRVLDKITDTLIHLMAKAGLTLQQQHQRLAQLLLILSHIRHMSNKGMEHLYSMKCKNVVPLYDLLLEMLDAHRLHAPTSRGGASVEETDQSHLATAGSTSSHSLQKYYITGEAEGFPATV
# MRP1 act: H69AR viability gain despite doxorubicin, primary screen, MRP-1 activator project, H69AR cells, CellTiter-Glo; viability rescue; viability increase, % at 10 µM; hit rate 0.61% among 140,000;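 active = viability gain under doxorubicin at or above a set limit, the compound median plus 3 SD, cut at about 4.7% in these data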;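 note: MRP-1 overexpressing cells given doxorubicin 25 µM after compound pretreatment; 18-22 h compound pretreatment then 72 h with doxorubicin before readout; 0% = doxorubicin-only wells and 100% = vehicle-treated cells without doxorubicin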
# ERb SRC1 inh: inhibitors of ERβ-SRC1 coactivator interaction, primary screen, biochemical, TR-FRET, ERβ LBD, SRC-1 peptide. Estrogen receptor beta (Homo sapiens), Q92731. TR-FRET ER-beta LBD / SRC1-Cy5 peptide binding; receptor agonist-loaded with 1 µM estradiol. inhibition, % at 25.6 µM. hit rate 1.3% among 86,000. AID 633, 2007;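 active = compounds whose percent inhibition of the receptor-coactivator binding signal exceeds about 50% in the single-dose screen, limit read from the data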;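 note: 0% = receptor plus peptide wells without compound and 100% = peptide-only wells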
# Smad3 inh: Smad3/FoxH1 peptide binding inhibitors, primary screen, biochemical, TR-FRET. Mothers against decapentaplegic homolog 3 (Homo sapiens), P84022. TR-FRET Smad3/Dy647-FoxH1 peptide binding, europium anti-His. inhibition, % at 25 µM. hit rate 0.29% among 88,000. AID 630, 2007;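 active = compounds that reduce the energy-transfer binding signal between the protein and its labelled peptide by more than half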;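 note: 0% = Smad3 plus labelled peptide maximal FRET and 100% = peptide-only background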
# ERa SRC1 pot: enhancers of ERα–SRC-1 coactivator binding, primary screen, biochemical, TR-FRET, ERα LBD, low estradiol. Estrogen receptor (Homo sapiens), P03372. TR-FRET ERalpha-LBD/SRC-Cy5 coactivator binding, 2 h; 100 = basal binding, no effect. coactivator binding (% of control), % at 25.6 µM. hit rate 1.3% among 86,000. AID 639, 2007; in the data active = activity above about 200%;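 note: binding measured in presence of low estradiol as agonist stimulus; 0% = peptide alone without receptor and 100% = receptor with peptide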
# Numbers without * were called inactive; nt = no result given; [ ] = remark or other dose.
SMILES,MRP resist rev,ERa SRC1 inh,MRP1 act,ERb SRC1 inh,Smad3 inh,ERa SRC1 pot
CCN(CC)c1ccc(NC(=O)c2cnn(CC)c2)cc1,-5,38,3,78*[fluorescence artefact?],-10,38
Cc1ncn(-c2ccccc2O)c1C,nt,nt,nt,nt,20,nt
Cc1ccc(CNC(=O)c2sc3nc4c(c(C(F)(F)F)c3c2N)CCC4)cc1,nt,nt,4.8*,nt,nt,nt
CCOC(=O)C(C)(C)[C@H](O)C(C)C,nt,nt,nt,nt,-11,nt
O=C(NCCCN1CCOCC1)c1cc2c(=O)[nH]c3ccccc3c2s1,-4,-5,-2,-8,-1,224*
CCOc1c(C(N)=O)c(-c2ccccc2)c2c(=O)[nH]c3ccccc3n12,11,82*[fluorescence artefact?],0,61*,3,54
O=C1c2cccc([N+](=O)[O-])c2C(=O)N1c1ncn[nH]1,nt,nt,nt,nt,5,nt
CC(C)CSc1nnc2c(n1)[nH]c1ccccc12,19,48,-3,39,16,178
Cc1cccc2[nH]c3c(=O)n(CCN4CCNCC4)cnc3c12,nt,-11,-5,-3,-2,114
COC(=O)c1ccc(NC(=O)c2cccc(Cl)c2)o1,nt,nt,3,nt,nt,nt
COc1cccc(C(=O)Nc2cccc(-c3nnc(-c4ccco4)o3)c2)c1,6,-13,1,-1,13,102
Cc1cccc(NC(=O)c2cnc3scc(C)n3c2=O)c1,1,-4,-4,18,-10,336*[fluorescence artefact?]
COc1ccc(OC)c2sc(NC(=O)c3ccc(Br)s3)nc12,4,82*[fluorescence artefact?],-1,70*[fluorescence artefact?],-31,126
CCC1(CC)NC(=O)N(CC(=O)Nc2sc3c(c2C(N)=O)CCC3)C1=O,13,84*,-3,74*[fluorescence artefact?],10,28
CC(C)(C)COS(=O)OCC(C)(C)C,nt,nt,nt,nt,3,nt
O=C(O)C[C@H](S)C(=O)O,nt,nt,nt,nt,4,nt
CCOC(=O)c1c2c(n(C)c1C)C(=O)C(=O)c1ccc(Br)cc1-2,1,12,nt,6,68*[fluorescence artefact?],98
Cc1ccc(-c2cc(-c3ccccc3)no2)c(O)c1,nt,nt,5.3*,nt,nt,nt
c1ccc(-c2nnc3sc(Cc4cccs4)nn23)cc1,5,64*[fluorescence artefact?],-4,57*,9,46
Cc1cc(=O)oc2c(OS(C)(=O)=O)c(OS(C)(=O)=O)ccc12,nt,nt,nt,nt,16,nt
N#C/C(=C\NC(=S)c1ccncc1)c1nc2ccccc2s1,nt,nt,nt,nt,3,nt
CCCCOc1ccc(CSc2ncn[nH]2)cc1,13,-1,9.8*,-7,-6,107
COc1cccc(N2CCN(c3ncccn3)CC2)c1,-3,-2,1,-2,-10,338*[fluorescence artefact?]
Cc1nn(-c2ccc(F)cc2)c2sc(C(=O)OCC(=O)N3CCC(C)CC3)cc12,3,-8,4,7,5,103
CCn1c(SCC(=O)NC(=O)NCc2ccco2)nc2sc(C)c(C)c2c1=O,nt,nt,-4,nt,nt,nt
COCCn1c(C)cc(C(=O)CSc2cc(C)c3ccc(OC)cc3n2)c1C,nt,nt,0,nt,nt,nt
O=C(O)c1c2c(c(O)c3c1CN(C1CCCCC1)CO3)OCN(C1CCCCC1)C2,nt,nt,nt,nt,62*,nt
Clc1ccc(-c2ccc(-c3nn4c(-c5ccco5)nnc4s3)o2)cc1,-9,74*,nt,46,9,123
Cc1ccc(NC(=O)COc2ccc(-n3cnnn3)cc2)cc1C,-13,74*[fluorescence artefact?],-2,69*,10,52
